From PubChem BioAssay AID504329 (Southern Research Specialized Biocontainment Screening …, 2011)
The whole screen tested about 340,000 compounds, of which about 1,000 (0.29%) were called active. No stated cut-off is given here; in the data, inconclusive means inhibition above about 27% without an active follow-up result; inactive means below that. Only a sample is shown. Entries with a potency or affinity are not part of this list.

assay: H1N1 influenza NS1A inhibitors, functional cell based assay (AID 504329); details: percent inhibition, at 12.5 µM, hits give high values

| Structure (SMILES) | inhibition |
| --- | --- |
| Cc1cc(C)c2nc(N3CCCC(C(=O)NC4CCCC4)C3)sc2c1 (centres undefined) | 1.03% (inactive) |
| CN(CC(=O)Nc1c(Cl)cccc1Cl)C(=O)CCC1CCCC1 | -7.47% (inactive) |
| CCOc1ccc(OCCC(=O)OCC(=O)NCc2ccccc2)cc1 | 4.79% (inactive) |
| Cc1nc2ccccc2c2oc(C(=O)N3CCc4ccccc4C3)cc12 | 14.6% (inactive) |
| COc1ccccc1C(=O)NC(=O)COC(=O)c1ccc(Cl)cc1[N+](=O)[O-] | 11.3% (inactive) |
| O=C(N/N=C\C=C\c1ccc2c(c1)OCO2)C1COc2ccccc2O1 (centres undefined) | -2.03% (inactive) |
| CN1/C(=C\C=C2C(=O)NC(=O)NC2=O)C(C)(C)c2ccccc21 | -3.94% (inactive) |
| CCOC(=O)CC1=NN(c2ccccc2)C(=O)/C1=C\c1ccc(OC)cc1OC | 17.9% (inactive) |
| O=C1CC(N2C(=O)/C(=C/C=C/c3ccccc3)SC2=S)C(=O)N1c1ccccc1 (centres undefined) | 7.39% (inactive) |
| Cc1ccc(N2C(=O)NC(=O)/C(=C\C=C\c3ccco3)C2=O)cc1 | -8.27% (inactive) |
| CN1/C(=C\C=C2C(=O)NC(=S)NC2=O)C(C)(C)c2ccccc21 | 6.82% (inactive) |
| O=C1NC(=O)N(c2ccccc2)C(=O)/C1=C/C=C/c1ccco1 | -5.11% (inactive) |
| O=C(O)c1ccc(N2C(=O)/C(=C/C=C/c3ccccc3)SC2=S)cc1 | -0.2% (inactive) |
| COC(=O)CC1=NN(c2ccccc2)C(=O)/C1=C\c1ccc(OC)cc1 | 3.36% (inactive) |
| Cc1ccc(S(=O)(=O)CCC(=O)OC2CC(C)OC2=O)cc1 (centres undefined) | -7.36% (inactive) |
| C=CCOc1ccc(Br)cc1/C=C1\NC(=S)N(C(C)=O)C1=O | 5.35% (inactive) |
| O=C(O)CP(=O)(c1ccccc1)c1ccccc1 | -20.8% (inactive) |
| O=C(NC1CC1)C1CSC(c2cccnc2)=N1 (centres undefined) | -5.68% (inactive) |
| COC(=O)CNC(=O)CNC(=O)c1nn(-c2ccc(OC)c(Cl)c2)c(=O)c2ccccc12 | -9.13% (inactive) |
| Cc1ccc(S(=O)(=O)c2nc(NCCN(C)C)sc2Cl)cc1 | 3.06% (inactive) |
| CCOC(=O)C1=C(C(=O)OCC)N(Cc2ccccc2)CCC1=O | -3.47% (inactive) |
| Cc1ccc(/C=N/NC(=O)C(C)NC(=O)c2ccccc2)cc1 (centres undefined) | -0.33% (inactive) |
| CCC(C)NC(=O)CSc1nc2ccccc2c(=O)n1-c1c(C)n(C)n(-c2ccccc2)c1=O (centres undefined) | -0.57% (inactive) |
| Fc1ccccc1CSc1nnc(-c2cnccn2)n1Cc1ccco1 | -1.61% (inactive) |

| Structure (SMILES) | inhibition |
| --- | --- |
| O=C(NCCc1ccccc1)c1cc(-c2ccccc2)c(N2CCOCC2)s1 | 1.49% (inactive) |
| CCCNC(=O)c1cc(-c2ccccc2)c(N2CCCCC2)s1 | -16.7% (inactive) |
| NC(=S)N/N=C\c1c2ccccc2cc2ccccc12 | 8.41% (inactive) |
| CC(=O)n1cc(/C=N/NC(N)=S)c2ccccc21 | -5.48% (inactive) |
| NC(=S)N/N=C/c1c(O)ccc2ccccc12 | -3.38% (inactive) |
| CNc1cccnc1C=NNC(N)=S | 17.7% (inactive) |
| Cc1[nH]c2ccccc2c1/C=N/NC(N)=S | 5.2% (inactive) |
| Cn1cc(/C=N/NC(N)=S)c2ccccc21 | -12.5% (inactive) |
| O=C(Nc1ccccc1)c1ccc(S(=O)(=O)NCc2cccnc2)cc1 | 10.4% (inactive) |
| CCn1c(SCC(=O)Nc2nc(-c3ccccc3)cs2)nc2c1c(=O)n(C)c(=O)n2C | 4.76% (inactive) |
| Cc1ccccc1-c1n[nH]c(=S)n1/N=C/C=C/c1ccco1 | -17.6% (inactive) |
| CNC(=O)Cn1nc(-c2ccc(C)c(S(=O)(=O)N(C)C)c2)c2ccccc2c1=O | -13.6% (inactive) |
| COc1ccccc1NC1=C(N2CCCCC2)C(=O)c2ccccc2C1=O | -0.23% (inactive) |
| CC(=O)N(C)C1=C(N2CCOCC2)C(=O)c2ccccc2C1=O | 1.43% (inactive) |
| O=C1C(Nc2ccccc2)=C(N2CCCCC2)C(=O)c2ccccc21 | 15.3% (inactive) |
| CC(=O)N(C1=C(N2CCOCC2)C(=O)c2ccccc2C1=O)c1ccc(C(=O)O)cc1 | 0.48% (inactive) |
| O=C(Nc1ccc(OC(F)F)cc1)c1cc(S(=O)(=O)N2CCOCC2)ccc1F | -7.89% (inactive) |
| COCc1c(C(=O)OCC(=O)N(C)C2CCS(=O)(=O)C2)oc2ccccc12 (centres undefined) | -9.04% (inactive) |
| Cc1ccccc1NC(NC(=O)c1cccnc1)C(Cl)(Cl)Cl (centres undefined) | -5.69% (inactive) |
| Cc1ccc(S(=O)(=O)/N=C2\C=C(NS(=O)(=O)c3ccccc3)C(=O)c3ccccc32)cc1 | 8.43% (inactive) |
| Cc1ccc(S(=O)(=O)Nc2ccc(N=Nc3ccc(O)cc3)cc2)cc1 | 4.71% (inactive) |
| COCCC(=O)N1CCC(Oc2ccc(C(=O)NC3CCOC(C)(C)C3)cc2)CC1 (centres undefined) | 5.89% (inactive) |
| O=C1C(=O)c2ccccc2-c2ccccc21 | 5.48% (inactive) |
| O=C1C(=O)c2ccc(-c3ccccc3)cc2-c2ccccc21 | -3.6% (inactive) |

| Structure (SMILES) | inhibition |
| --- | --- |
| CC1CCN(CCCNC(=O)c2cc3c(s2)-c2ccccc2OC3)CC1 | -6.94% (inactive) |
| Cc1c(Cl)cccc1NC(=O)CC1Oc2ccccc2NC1=O (centres undefined) | -22.6% (inactive) |
| Fc1cccc(F)c1/C=N/NC(=S)Nc1cccnc1 | 4.25% (inactive) |
| Fc1ccc(/C=N/NC(=S)Nc2cccnc2)cc1F | 5.25% (inactive) |
| Fc1ccc(/C=N/NC(=S)Nc2cccnc2)cc1 | -6.6% (inactive) |
| Oc1ccc(/C=N/NC(=S)Nc2cccnc2)cc1O | -4.43% (inactive) |
| COc1cccc(/C=N/NC(=S)Nc2cccc(S(=O)(=O)N(C)C)c2)c1 | -0.6% (inactive) |
| COc1cc(/C=N/NC(=S)Nc2cccnc2)cc(OC)c1OC | -1.86% (inactive) |
| S=C(N/N=C/c1ccc2ncccc2c1)Nc1cccnc1 | -1.92% (inactive) |
| CN(C)S(=O)(=O)c1cccc(NC(=S)N/N=C/c2cc(Br)ccc2O)c1 | -4.31% (inactive) |
| O=S(=O)(c1ccccc1)N1CCN(C2CCCCCCC2)CC1 | -3.77% (inactive) |
| CCCn1c(=O)c(C(=O)NCc2ccc3c(c2)OCO3)c(O)c2ccccc21 | -2.14% (inactive) |
| COc1ccc2oc(C(=O)OCC(=O)N3CC(C)CC(C)C3)c(C)c2c1 (centres undefined) | -0.35% (inactive) |
| CSCCC(NC(=O)c1ccccc1)C(=O)NC1CCCC1 (centres undefined) | 1.8% (inactive) |
| COC(=O)c1ccc2c(c1)C(=O)/C(=C/c1ccc(C)cc1)O2 | 0.65% (inactive) |
| CC1(C)Cc2c(cnn2-c2ccccc2)C(NC(=O)CCCn2cncn2)C1 (centres undefined) | 4.41% (inactive) |
| Cc1ccccc1CN1CCC(n2nccc2NC(=O)CCCc2ccccc2)CC1 | -1.87% (inactive) |
| O=C(NCc1cnn(-c2ccccc2)c1)C1CCC(=O)N(C2CC2)C1 (centres undefined) | -1.14% (inactive) |
| CC(C)C(NC(=O)C(NC(=O)C1OC2OC(C)(C)OC2C2OC(C)(C)OC12)C(C)C)C(=O)O (centres undefined) | 4.15% (inactive) |
| Fc1c(F)c(F)c(/C=N/NC(=S)Nc2cccnc2)c(F)c1F | 4.9% (inactive) |
| COc1ccccc1/C=N/NC(=S)Nc1cccnc1 | 2.47% (inactive) |
| COc1cccc(/C=N/NC(=S)Nc2cccnc2)c1 | 8.47% (inactive) |
| Oc1ccc(/C=N/NC(=S)Nc2cccnc2)cc1 | -2.94% (inactive) |
| COC(=O)c1cc(OC)c(OC)cc1NC(=O)C(C)Sc1ccc(C)cc1 (centres undefined) | -9.85% (inactive) |

| Structure (SMILES) | inhibition |
| --- | --- |
| CC1(C)C2CC=C(CN3CCC(O)CC3)C1C2 (centres undefined) | 4.73% (inactive) |
| O=C(Nc1ccc(Cl)cc1)Nc1ccccn1 | -13.9% (inactive) |
| COc1ccc(CNC(=O)Cn2nc(C(F)(F)F)c(Br)c2C)cc1 | -1.07% (inactive) |
| Nc1ccc(NC(=S)Nc2ccccc2)cc1 | 8.73% (inactive) |
| C/C(=N\NC(=O)c1ccc(Cl)cc1)c1ccccn1 | -5.53% (inactive) |
| CCOc1ccc(OCc2ccc(C(=O)N/N=C(\C)c3ccccn3)cc2)cc1 | -8.32% (inactive) |
| O=C(NCCNC(=O)c1ccccn1)c1ccc(F)cc1 | 4.55% (inactive) |
| CC(C)(C)c1ccc(C(=O)NCCCNC(=O)c2ccccn2)cc1 | 0.93% (inactive) |
| CSc1ccc(CN(C)C(=O)c2cc(Cl)c3c(c2)OCCO3)cc1 | 0.05% (inactive) |
| Cc1ccc(C)c(S(=O)(=O)N2CCN(C(=O)CCNS(=O)(=O)c3ccc(C)c(C)c3)CC2)c1 | 5.37% (inactive) |
| Cc1ccc2nc(-c3cccc(S(=O)(=O)N4CCCC4)c3)cn2c1 | -1.58% (inactive) |
| COc1ccc(C(=O)NCCc2c[nH]c3ccccc23)cc1S(=O)(=O)N1CCCCC1C (centres undefined) | -1.05% (inactive) |
| Cc1c(-c2ccccc2)nc2ccccc2c1C(=O)Nc1ccncc1 | -4.14% (inactive) |
| CC(C)=CCC[C@](C)(O[C@@H]1O[C@H](CO[C@@H]2OC[C@H](O[C@@H]3OC[C@@H](O)[C@H](O)[C@H]3O)[C@H](O)[C@H]2O)[C@@H](O)[C@H](O)[C@H]1O)C1CC[C@]2(C)C1[C@H](O)CC1[C@@]3(C)CC[C@H](O)C(C)(C)C3[C@@H](O)C[C@]12C (some centres undefined) | -10.2% (inactive) |
| CC(=O)N1CCN(c2ccc(NCc3ccc(-c4cccc(Cl)c4)o3)cc2)CC1 | 23.9% (inactive) |
| CC(=O)N1CCN(c2ccc(NCc3ccc(Br)o3)cc2)CC1 | 6.1% (inactive) |
| C=CCn1c(CC(=O)Nc2ccc(C)cc2C)nnc1SCC(=O)N1CCOCC1 | -7.34% (inactive) |
| C/C(=C\c1ccccc1)CN1CCN(c2cccc(Cl)c2)CC1 | -1.4% (inactive) |
| Cc1ncc(N=Nc2ccccc2)c(-c2ccccc2)n1 | 23.1% (inactive) |
| Cc1ncc(N=Nc2ccc(F)cc2)c(-c2ccc(Cl)cc2)n1 | 10.6% (inactive) |
| COc1ccc(N=Nc2nc(-c3ccccc3)c(-c3ccccc3)[nH]2)cc1 | 13.8% (inactive) |
| COc1ccc(-c2nc(C)ncc2N=Nc2ccccc2)cc1 | 24.1% (inactive) |
